# Test results taken from PubChem BioAssay (NCI).
# Compounds without any hit were thinned out: in the full panel of roughly 83,000, 20% have a hit.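 Percent growth is the endpoint: 0 to 100 indicates growth inhibition (40 means 60% inhibition), 0 means no net growth, and negative values indicate cell death.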 Unmarked numbers belong to inactive results. Activity calls are given as the source filed them. Rule for the calls: active = growth percent below 10; inactive = the rest.
# Legend:
# Assay in all cases: NCI-60 one-dose screen, 48 h (100 = growth as untreated, 0 = no growth, -100 = all killed)
# [1] = system: HCT-15 colon
# [2] = system: HT29 colon
# [3] = system: SNB-75 CNS
# [4] = system: SNB-19 CNS
# [5] = system: U251 CNS
# [6] = system: PC-3 prostate
# [7] = system: SK-MEL-5 melanoma
# [8] = system: UACC-62 melanoma
# [9] = system: LOX IMVI melanoma
# [10] = system: SK-MEL-2 melanoma
# [11] = system: EKVX NSCLC
# [12] = system: TK-10 renal
# [13] = system: ACHN renal
# [14] = system: A498 renal
# [15] = system: CCRF-CEM leukemia
# [16] = system: SK-MEL-28 melanoma
# [17] = system: SN12C renal
# [18] = system: UO-31 renal
# [19] = system: CAKI-1 renal
compound,measurement,setting,value
CC#C[C@]1(O)CC[C@H]2[C@@H]3CCC4=CC(=O)CCC4=C3[C@@H](c3ccc4c(c3)OCO4)C[C@@]21C,growth,[1]; 10 µM,69.3%
same,growth,[1]; 100 µM,-13.9% (active)
same,growth,[2]; 10 µM,102%
same,growth,[2]; 100 µM,-19.2% (active)
same,growth,[3]; 10 µM,58.6%
same,growth,[3]; 100 µM,-6.95% (active)
same,growth,[4]; 10 µM,75.8%
same,growth,[4]; 100 µM,4.26% (active)
same,growth,[5]; 10 µM,76.1%
same,growth,[5]; 100 µM,-49.5% (active)
same,growth,[6]; 10 µM,67.4%
same,growth,[6]; 100 µM,0.372% (active)
same,growth,[7]; 10 µM,83.6%
same,growth,[7]; 100 µM,-80.3% (active)
same,growth,[8]; 10 µM,56.6%
same,growth,[8]; 100 µM,-50.1% (active)
same,growth,[9]; 10 µM,83.7%
same,growth,[9]; 100 µM,-89.6% (active)
same,growth,[10]; 10 µM,71.1%
same,growth,[10]; 100 µM,-50.8% (active)
same,growth,[11]; 10 µM,72.4%
same,growth,[11]; 100 µM,-10.7% (active)
same,growth,[12]; 10 µM,69.9%
same,growth,[12]; 100 µM,-25.2% (active)
same,growth,[13]; 10 µM unless noted,80.4%
same,growth,[14]; 10 µM,63%
same,growth,[14]; 100 µM,-59.7% (active)
same,growth,[15]; 10 µM,89.9%
same,growth,[15]; 100 µM,-11.2% (active)
O=C=NC(c1ccccc1)(c1ccccc1)c1ccccc1,growth,[1]; 10 µM unless noted,102%
same,growth,[2]; 10 µM unless noted,99.9%
same,growth,[3]; 10 µM unless noted,84.7%
same,growth,[4]; 10 µM unless noted,107%
same,growth,[5]; 10 µM unless noted,99.4%
same,growth,[6]; 10 µM unless noted,102%
same,growth,[7]; 10 µM unless noted,114%
same,growth,[8]; 10 µM unless noted,101%
same,growth,[9]; 10 µM unless noted,102%
same,growth,[16]; 10 µM unless noted,114%
same,growth,[10]; 10 µM unless noted,118%
same,growth,[11]; 10 µM unless noted,111%
same,growth,[17]; 10 µM unless noted,102%
same,growth,[18]; 10 µM unless noted,71.9%
same,growth,[12]; 10 µM unless noted,110%
same,growth,[13]; 10 µM unless noted,99.2%
same,growth,[19]; 10 µM unless noted,91.7%
same,growth,[14]; 10 µM unless noted,116%
same,growth,[15]; 10 µM unless noted,102%
CNC(=O)c1cc(Oc2ccc(CC(=O)Nc3cc(C(C)(C)C)nn3C)cc2)ccn1,growth,[1]; 1 µM,92.7%
same,growth,[1]; 10 µM,83.1%
same,growth,[1]; 30 µM,70.5%
same,growth,[2]; 1 µM,90.7%
same,growth,[2]; 10 µM,94.1%
same,growth,[2]; 30 µM,86.5%
same,growth,[3]; 1 µM,51.3%
same,growth,[3]; 10 µM,68%
same,growth,[3]; 30 µM,77.9%
same,growth,[4]; 1 µM,71.4%
same,growth,[4]; 10 µM,65.3%
same,growth,[4]; 30 µM,81.3%
same,growth,[5]; 1 µM,86%
same,growth,[5]; 10 µM,84.5%
same,growth,[5]; 30 µM,90.3%
same,growth,[6]; 1 µM,77.9%
same,growth,[6]; 10 µM,77.1%
same,growth,[6]; 30 µM,85.5%
same,growth,[7]; 1 µM,22.8%
same,growth,[7]; 10 µM,30.8%
same,growth,[8]; 1 µM,62.2%
same,growth,[8]; 10 µM,42%
same,growth,[8]; 30 µM,56.3%
same,growth,[9]; 1 µM,76.6%
same,growth,[9]; 10 µM,48.9%
same,growth,[9]; 30 µM,56.2%
same,growth,[16]; 1 µM,81.7%
same,growth,[16]; 10 µM,83.8%
same,growth,[16]; 30 µM,89.9%
same,growth,[10]; 1 µM,67.9%
same,growth,[10]; 10 µM,55.6%
same,growth,[10]; 30 µM,78.3%
same,growth,[11]; 1 µM,73.5%
same,growth,[11]; 10 µM,62%
same,growth,[11]; 30 µM,49.2%
same,growth,[17]; 1 µM,72.8%
same,growth,[17]; 10 µM,78.6%
same,growth,[17]; 30 µM,87.1%
same,growth,[18]; 1 µM,77.1%
same,growth,[18]; 10 µM,93.2%
same,growth,[18]; 30 µM,113%
same,growth,[12]; 1 µM,95.2%
same,growth,[12]; 10 µM,80.4%
same,growth,[12]; 30 µM,103%
same,growth,[13]; 1 µM,67.7%
same,growth,[13]; 10 µM,67.8%
same,growth,[13]; 30 µM,73.4%
same,growth,[19]; 1 µM,57.9%
same,growth,[19]; 10 µM,61.3%
same,growth,[19]; 30 µM,76.5%
same,growth,[14]; 1 µM,69.3%
same,growth,[14]; 10 µM,31.2%
same,growth,[14]; 30 µM,54.8%
same,growth,[15]; 1 µM,73.3%
same,growth,[15]; 10 µM,66.1%
same,growth,[15]; 30 µM,62.9%
